Sampled rows, rich in hits. Any-hit rate of the full collection: about 19%.
TGFb SMAD3 inh: inhibitors of TGF-b signaling; Potency, µM (series often up to 46.1 µM), inactives show at the highest dose activity, negative = inhibition, usual class: inhibitors; AID 588855; HepG2 CAGA-GFP TGF-b/SMAD3 reporter, GFP fluorescence, 18 h; TGF-beta stimulated, 500 pg/mL final; 410,000 tested, 1.2% active; also: potency is read from the fitted curve at half-maximal effect; % is scaled to controls: 0 for no effect and ±100 for the full control effect; nearly all actives have a fitted effect of over 65% in size
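Inhibition of TGF-beta-driven CAGA-GFP reporter expression in HEPG2 cells is measured by cellular GFP fluorescence after 18 h stimulation with 500 pg/mL recombinant TGF-beta in 1% FBS medium at 37 degrees C.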
HepG2 tox: counter-screen for TGF-b inhibitors: cytotoxicity in HepG2 cells | AID 588856 | HepG2 CAGA-GFP viability, ATP luminescence, 18 h | 410,000 tested, 0.76% active | Potency, µM (highest dose often 46.1 µM), for inactives: at the highest dose activity change, negative = cytotoxicity, most hits filed as cytotoxic; also: potency is read from the fitted curve at half-maximal effect
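HepG2 CAGA-GFP cells (1000/well, DMEM with 1% FBS) received compound, then TGF-beta at 500 pg/mL final, and were incubated 18 hours at 37 degrees C. Viability was read by CellTiter-Glo luminescence. Media-only wells were set as complete cell-killing and DMSO as no toxicity.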
TDP1 inh: inhibitors of human tyrosyl-DNA phosphodiesterase TDP1. recombinant TDP1, AlphaScreen DNA substrate cleavage. Potency, µM (top dose mostly 130 µM), for inactives: at the highest dose activity change, negative = inhibition, hits mostly inhibitors. 350,000 tested, 0.28% active. Q9NUW8. AID 485290; also: potency is read from the fitted curve at half-maximal effect; % is scaled to controls: 0 for no effect and ±100 for the full control effect; nearly all actives have a fitted effect of over 40% in size
Target sequence (Q9NUW8 whole entry, looked up): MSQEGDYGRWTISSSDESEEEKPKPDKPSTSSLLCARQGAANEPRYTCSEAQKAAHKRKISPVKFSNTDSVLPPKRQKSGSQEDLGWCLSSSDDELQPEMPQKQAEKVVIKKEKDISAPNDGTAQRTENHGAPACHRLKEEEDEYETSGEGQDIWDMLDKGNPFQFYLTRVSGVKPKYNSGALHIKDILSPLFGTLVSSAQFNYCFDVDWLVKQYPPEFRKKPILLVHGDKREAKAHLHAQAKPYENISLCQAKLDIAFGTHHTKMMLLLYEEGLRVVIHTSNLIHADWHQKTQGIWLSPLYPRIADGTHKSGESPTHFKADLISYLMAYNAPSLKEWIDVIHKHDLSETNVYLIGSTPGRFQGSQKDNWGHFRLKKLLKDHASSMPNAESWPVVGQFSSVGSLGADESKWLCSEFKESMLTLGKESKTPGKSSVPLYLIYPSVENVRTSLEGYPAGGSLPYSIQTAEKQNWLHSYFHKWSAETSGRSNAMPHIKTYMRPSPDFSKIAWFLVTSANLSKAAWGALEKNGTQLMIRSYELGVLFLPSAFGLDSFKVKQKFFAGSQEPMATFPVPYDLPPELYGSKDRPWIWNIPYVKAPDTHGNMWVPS
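Enzyme-compound mixtures sat 15 min at room temperature, followed by a 5 min reaction with 15 nM final substrate and 10 min with AlphaScreen beads. Recombinant human Tdp1 was used at 1 nM final.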
IL-1B inflam inh: blocks inflammasome-driven IL-1 beta release. 360,000 tested, 4.7% active. activity change, % at 57.5 µM. THP-1 LPS/ATP IL-1B secretion, AlphaLISA, 16 h; stronger effect = lower value; in the data active = activity change below about -50%; inconclusive = mostly about -30% to -49%; also: % is scaled to controls: 0 for no effect and ±100 for the full control effect
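THP-1 cells pretreated 1 hr with compounds (up to 57.5 uM final), then stimulated with LPS (250 ng/mL final) plus ATP (1.25 mM final); secreted IL-1B measured by AlphaLISA after 16 hr, decreased signal indicating inhibition.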
TDP1 cell CPT: growth inhibition of DT40 Tdp1-/-;hTDP1 cells with camptothecin (screen for TDP1 inhibitors); 420,000 tested, 12% active; chicken DT40 Tdp1-/-;hTDP1 cells + 20 nM CPT, ATP luminescence, 48 h; AID 686979; Potency, µM (doses to about 46.2 µM), for inactives: at the highest dose activity change, negative = growth inhibition, usual class: inhibitors; also: potency is read from the fitted curve at half-maximal effect; % is scaled to controls: 0 for no effect and ±100 for the full control effect; nearly all actives have a fitted effect of over 55% in size
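Chicken DT40 Tdp1-/- cells stably complemented with human TDP1 were seeded at 400 cells/well in medium containing 20 nM camptothecin, exposed to pin-transferred compounds, and grown at 37 °C for at least 48 hr. Viability was read as ATP luminescence.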
DT40 TDP1 no CPT: qHTS for Inhibitors of human tyrosyl-DNA phosphodiesterase 1 (TDP1): qHTS in cells in absence of CPT; DT40 Tdp1-/- hTDP1 cells, no CPT, ATP luminescence, 48 h; Potency, µM (titrated, usually from 46.2 µM), inactives show at the top dose activity change, negative = growth inhibition, usual class: inhibitors; 420,000 tested, 15% active; also: potency is read from the fitted curve at half-maximal effect; % is scaled to controls: 0 for no effect and ±100 for the full control effect; nearly all actives have a fitted effect of over 55% in size
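Growth kinetics read by CellTiter-Glo luminescence after ≥48 hr at 37 °C. Cells: DT40 Tdp1-/- stably carrying human TDP1, 400 per well, compound exposure in the absence of CPT (DMSO vehicle).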
* marks the source's active call; other numbers are inactive results; [ ] = another dose, or the depositor's remark. Unless noted, calls follow the shape of the dose curve; as a rule, active = well fitted curve in the direction sought with a large enough effect; inconclusive = small, poorly fitted or top-dose-only effect, or another doubt; inactive = no such curve, though single readings can be large; an effect the other way counts as inactive or inconclusive.

Screening CCC(Cc1ccccc1)NS(=O)(=O)c1ccc2c(c1)NC(=O)C(C)S2 (configuration not stated) returned TGFb SMAD3 inh inconclusive, HepG2 tox -25%, TDP1 inh 5%, IL-1B inflam inh -21, TDP1 cell CPT inconclusive and DT40 TDP1 no CPT inconclusive.
Screening O=C(NCCOc1ccc(F)cc1)c1ccccc1SCc1ccccc1 returned TGFb SMAD3 inh 0%, HepG2 tox -1%, TDP1 inh -5%, IL-1B inflam inh -108*, TDP1 cell CPT -26% and DT40 TDP1 no CPT inconclusive.
`Cc1cc(C)cc(S(=O)(=O)Nc2cccc(-c3ccc(N4CCOCC4)nn3)c2)c1` gave TGFb SMAD3 inh -16%, HepG2 tox -26%, TDP1 inh 4%, TDP1 cell CPT inconclusive and DT40 TDP1 no CPT -29%.
Cc1ccc(S(=O)(=O)c2c(Nc3cc(F)ccc3F)sc(C(=O)c3ccc(F)cc3)c2N)cc1 was read as TGFb SMAD3 inh inconclusive, HepG2 tox -32%, TDP1 inh 2%, TDP1 cell CPT 21µM* and DT40 TDP1 no CPT 16µM*.
Screening CCN1C(=O)[C@H]2[C@@H](c3ccccc3)N[C@]3(CCCN(Cc4ccccc4)C3=O)[C@H]2C1=O returned TGFb SMAD3 inh 14%, HepG2 tox -7%, IL-1B inflam inh -7, TDP1 cell CPT -8% and DT40 TDP1 no CPT -24%.
For C(=N\Nc1ncnc2sc3c(c12)CCC3)/c1ccncc1 the results were TGFb SMAD3 inh inconclusive, HepG2 tox -26%, TDP1 inh 1%, IL-1B inflam inh 0, TDP1 cell CPT inconclusive and DT40 TDP1 no CPT inconclusive.
`CCOc1ccccc1NC(=O)c1c(NCc2sccc2C)sc2c1CCC(C)C2` (configuration not stated) gave HepG2 tox -35%, TDP1 inh 1%, TDP1 cell CPT 6.5µM* and DT40 TDP1 no CPT 6.5µM*.
C=CC[C@@H]1/C=C(\C)C[C@H](C)C[C@H](OC)[C@H]2O[C@@](O)(C(=O)C(=O)N3CCCC[C@H]3C(=O)O[C@H](/C(C)=C/[C@@H]3CC[C@@H](O)[C@H](OC)C3)[C@H](C)[C@@H](O)CC1=O)[C@H](C)C[C@@H]2OC was read as TDP1 inh 7%, TDP1 cell CPT 3.3µM* and DT40 TDP1 no CPT 3µM*.
Screening CCN(CC)CCCNC(=O)c1csc(Nc2cccc3ccccc23)n1 returned TGFb SMAD3 inh -9%, HepG2 tox -32%, TDP1 inh 5%, IL-1B inflam inh -16, TDP1 cell CPT -12% and DT40 TDP1 no CPT -25%.
Screening CC(=O)Nc1ccc(NC(=O)CSc2nnc3ccc(-c4ccc(F)cc4)nn23)cc1 returned TGFb SMAD3 inh 3%, HepG2 tox 12%, TDP1 inh -4%, IL-1B inflam inh 6, TDP1 cell CPT -19% and DT40 TDP1 no CPT 13%.
Screening CC(=O)c1cccc(Nc2ccc3cc(S(=O)(=O)N4CCCC4)ccc3n2)c1 returned TGFb SMAD3 inh -32%, HepG2 tox -19%, TDP1 inh 8%, TDP1 cell CPT inconclusive and DT40 TDP1 no CPT inconclusive.
COc1ccc(CN2CCOc3ccc(CN4CCC(O)CC4)cc3C2)c(OC)c1OC was read as TDP1 cell CPT -22% and DT40 TDP1 no CPT -22%.
CCOc1ccccc1-n1c(SCC(=O)NC2CCCC2)nnc1-c1ccoc1C was read as TGFb SMAD3 inh 1%, HepG2 tox -24%, TDP1 inh 0%, IL-1B inflam inh -10, TDP1 cell CPT inconclusive and DT40 TDP1 no CPT 14µM*.
`Cc1cc(C)cc(N(C(=O)CCC(=O)Nc2cc(C)on2)C(C(=O)NC2CCCC2)c2ccco2)c1` (configuration not stated) gave TGFb SMAD3 inh -13%, HepG2 tox -6%, TDP1 inh -5%, IL-1B inflam inh -5, TDP1 cell CPT inconclusive and DT40 TDP1 no CPT 21µM*.
For COC(=O)c1cc(C)nc2c1c(=O)nc(SCc1ccccc1F)n2C1CC1 the results were TGFb SMAD3 inh -1%, HepG2 tox -7%, TDP1 inh 3%, TDP1 cell CPT -3% and DT40 TDP1 no CPT -18%.
Screening CN(Cc1ccccc1O)CC1CCCN(CCc2ccc(Cl)cc2)C1 (configuration not stated) returned TGFb SMAD3 inh -8%, HepG2 tox -39%, IL-1B inflam inh -14, TDP1 cell CPT inconclusive and DT40 TDP1 no CPT inconclusive.
Screening COc1cc(=O)n2c(c1C(=O)NCc1nonc1C)CCN(C(=O)c1cccc(C)c1C)CC2 returned TDP1 cell CPT 4% and DT40 TDP1 no CPT -23%.
O=C(COC(=O)c1cnccn1)c1ccc(Cl)c([N+](=O)[O-])c1 was read as TGFb SMAD3 inh -9%, HepG2 tox -29%, IL-1B inflam inh -60*, TDP1 cell CPT inconclusive and DT40 TDP1 no CPT inconclusive.
`Cc1noc(C)c1-c1ccc2ncnc(NCc3ccc(Br)cc3)c2c1` gave TDP1 inh 4%.
CCOC(=O)[C@@H]1[C@H]2COc3ccccc3[C@@H]2N2C(=O)N(c3ccccc3)C(=O)[C@]12C was read as TGFb SMAD3 inh 0%, HepG2 tox -3%, IL-1B inflam inh -4, TDP1 cell CPT -28% and DT40 TDP1 no CPT -20%.
COc1cccc(OCCCn2c(-c3ccc(Cl)cc3)nc3ccccc3c2=O)c1 was read as TGFb SMAD3 inh -25%, HepG2 tox -32%, TDP1 cell CPT -14% and DT40 TDP1 no CPT -16%.
Screening COc1cccc(/C=C/C(=O)c2ccc3c(c2)OCCO3)c1OC returned TGFb SMAD3 inh inconclusive, HepG2 tox -55%, IL-1B inflam inh -99*, TDP1 cell CPT 4.1µM* and DT40 TDP1 no CPT inconclusive.
